The target in test [1] is Insulin receptor (Homo sapiens) (UniProt P06213). The following applies: at 10 µM.
Test [2] has the same target. Conditions: at 1 µM.
The target of test [3] is T1, Interleukin-1 receptor-associated kinase 4 (Homo sapiens) (UniProt Q9NWZ3).
T1 sequence (whole entry): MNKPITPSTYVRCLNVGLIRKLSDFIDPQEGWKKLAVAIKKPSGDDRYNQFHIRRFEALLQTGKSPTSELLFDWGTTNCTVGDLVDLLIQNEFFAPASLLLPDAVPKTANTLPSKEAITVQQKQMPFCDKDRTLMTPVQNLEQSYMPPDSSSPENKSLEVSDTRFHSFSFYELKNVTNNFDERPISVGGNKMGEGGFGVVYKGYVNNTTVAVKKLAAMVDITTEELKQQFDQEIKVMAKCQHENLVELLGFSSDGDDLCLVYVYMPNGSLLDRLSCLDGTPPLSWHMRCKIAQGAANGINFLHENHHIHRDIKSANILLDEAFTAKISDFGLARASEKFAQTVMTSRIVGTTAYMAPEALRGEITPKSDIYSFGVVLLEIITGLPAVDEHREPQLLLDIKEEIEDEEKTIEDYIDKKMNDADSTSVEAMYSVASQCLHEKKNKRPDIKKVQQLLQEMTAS
Conditions: at 1 µM.

Test [4] deals with T1, Interleukin-1 receptor-associated kinase 4 (Homo sapiens). The following applies: at 10 µM.
Test [5] addresses Insulin receptor-related protein (Homo sapiens) (UniProt P14616). Conditions: at 1 µM.
Test [6] has the same target. The following applies: at 10 µM.
Test [7] deals with T2, Tyrosine-protein kinase ITK/TSK (Homo sapiens) (UniProt Q08881).
T2 sequence (whole entry): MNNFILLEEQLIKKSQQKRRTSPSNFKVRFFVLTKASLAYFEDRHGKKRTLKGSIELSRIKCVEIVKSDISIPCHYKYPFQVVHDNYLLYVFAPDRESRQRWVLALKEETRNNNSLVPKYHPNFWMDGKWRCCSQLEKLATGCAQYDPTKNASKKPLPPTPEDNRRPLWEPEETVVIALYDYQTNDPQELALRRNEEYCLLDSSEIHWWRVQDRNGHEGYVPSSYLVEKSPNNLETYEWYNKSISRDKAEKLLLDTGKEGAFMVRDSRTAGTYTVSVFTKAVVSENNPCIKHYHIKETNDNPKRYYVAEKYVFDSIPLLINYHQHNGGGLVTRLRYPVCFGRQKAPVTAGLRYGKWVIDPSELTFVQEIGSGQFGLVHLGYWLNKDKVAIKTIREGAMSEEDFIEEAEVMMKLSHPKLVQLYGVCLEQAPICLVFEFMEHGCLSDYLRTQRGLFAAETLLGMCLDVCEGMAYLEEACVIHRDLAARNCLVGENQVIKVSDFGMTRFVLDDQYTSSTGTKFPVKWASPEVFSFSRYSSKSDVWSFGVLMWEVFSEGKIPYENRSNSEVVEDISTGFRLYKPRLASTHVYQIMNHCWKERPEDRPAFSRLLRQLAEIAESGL
Conditions: at 1 µM.

The target of test [8] is Tyrosine-protein kinase JAK2 (Homo sapiens) (UniProt O60674). Conditions: at 10 µM.
For test [9], the target named is T3, Tyrosine-protein kinase JAK3 (Homo sapiens) (UniProt P52333).
T3 sequence (whole entry): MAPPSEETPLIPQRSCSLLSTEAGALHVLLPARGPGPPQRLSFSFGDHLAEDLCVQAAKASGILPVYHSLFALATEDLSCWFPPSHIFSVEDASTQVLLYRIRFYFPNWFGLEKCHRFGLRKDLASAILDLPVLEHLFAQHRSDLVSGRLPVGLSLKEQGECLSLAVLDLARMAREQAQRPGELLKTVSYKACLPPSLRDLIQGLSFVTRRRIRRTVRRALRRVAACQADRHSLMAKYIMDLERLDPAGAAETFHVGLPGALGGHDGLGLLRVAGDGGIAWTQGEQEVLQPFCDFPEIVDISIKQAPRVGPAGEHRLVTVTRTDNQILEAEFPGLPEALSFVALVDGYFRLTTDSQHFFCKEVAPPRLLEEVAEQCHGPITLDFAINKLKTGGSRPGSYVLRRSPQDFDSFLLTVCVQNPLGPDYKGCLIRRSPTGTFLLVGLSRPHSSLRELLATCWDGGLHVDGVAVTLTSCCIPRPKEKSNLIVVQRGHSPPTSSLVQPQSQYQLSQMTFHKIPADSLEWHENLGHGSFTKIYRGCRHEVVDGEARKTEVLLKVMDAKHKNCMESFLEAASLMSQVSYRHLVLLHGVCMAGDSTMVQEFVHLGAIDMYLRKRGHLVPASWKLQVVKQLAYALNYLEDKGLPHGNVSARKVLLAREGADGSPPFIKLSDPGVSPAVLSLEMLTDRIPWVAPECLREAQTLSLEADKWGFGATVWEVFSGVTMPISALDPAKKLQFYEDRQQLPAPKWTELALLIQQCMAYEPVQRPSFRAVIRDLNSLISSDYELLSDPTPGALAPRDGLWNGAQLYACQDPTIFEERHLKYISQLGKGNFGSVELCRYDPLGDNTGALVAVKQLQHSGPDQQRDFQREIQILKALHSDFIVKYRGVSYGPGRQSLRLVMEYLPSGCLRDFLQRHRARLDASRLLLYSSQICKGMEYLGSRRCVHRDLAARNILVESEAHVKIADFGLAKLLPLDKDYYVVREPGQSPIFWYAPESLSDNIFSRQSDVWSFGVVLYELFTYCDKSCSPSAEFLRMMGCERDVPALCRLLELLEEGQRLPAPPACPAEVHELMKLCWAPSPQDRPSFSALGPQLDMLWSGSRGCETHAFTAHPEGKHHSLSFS
The following applies: at 1 µM.

The target of test [10] is T3, Tyrosine-protein kinase JAK3 (Homo sapiens). Conditions: at 10 µM.
Test [11] concerns the target Mitogen-activated protein kinase 8 (Homo sapiens) (UniProt P45983). Conditions: at 10 µM.
The target of test [12] is Mitogen-activated protein kinase 10 (Homo sapiens) (UniProt P53779). Conditions: at 1 µM.
Test [13] addresses Insulin receptor (Homo sapiens) (UniProt P06213). The following applies: at 10 µM. The source holds these as a separate data set.
The target of test [14] is Interleukin-1 receptor-associated kinase 1 (Homo sapiens) (UniProt P51617). The following applies: at 1 µM.
Test [15] shares this target. Conditions: at 10 µM.
For test [16], the target named is T2, Tyrosine-protein kinase ITK/TSK (Homo sapiens). Conditions: at 10 µM.
The target in test [17] is Tyrosine-protein kinase JAK2 (Homo sapiens) (UniProt O60674). Conditions: at 1 µM.
Test [18] addresses Mitogen-activated protein kinase 8 (Homo sapiens) (UniProt P45983). Conditions: at 1 µM.
Test [19] addresses Mitogen-activated protein kinase 9 (Homo sapiens) (UniProt P45984). The following applies: at 1 µM.
Test [20] has the same target. The following applies: at 10 µM.

Interleukin-1 receptor-associated kinase 1 (Homo sapiens), sequence (P51617 whole entry, looked up): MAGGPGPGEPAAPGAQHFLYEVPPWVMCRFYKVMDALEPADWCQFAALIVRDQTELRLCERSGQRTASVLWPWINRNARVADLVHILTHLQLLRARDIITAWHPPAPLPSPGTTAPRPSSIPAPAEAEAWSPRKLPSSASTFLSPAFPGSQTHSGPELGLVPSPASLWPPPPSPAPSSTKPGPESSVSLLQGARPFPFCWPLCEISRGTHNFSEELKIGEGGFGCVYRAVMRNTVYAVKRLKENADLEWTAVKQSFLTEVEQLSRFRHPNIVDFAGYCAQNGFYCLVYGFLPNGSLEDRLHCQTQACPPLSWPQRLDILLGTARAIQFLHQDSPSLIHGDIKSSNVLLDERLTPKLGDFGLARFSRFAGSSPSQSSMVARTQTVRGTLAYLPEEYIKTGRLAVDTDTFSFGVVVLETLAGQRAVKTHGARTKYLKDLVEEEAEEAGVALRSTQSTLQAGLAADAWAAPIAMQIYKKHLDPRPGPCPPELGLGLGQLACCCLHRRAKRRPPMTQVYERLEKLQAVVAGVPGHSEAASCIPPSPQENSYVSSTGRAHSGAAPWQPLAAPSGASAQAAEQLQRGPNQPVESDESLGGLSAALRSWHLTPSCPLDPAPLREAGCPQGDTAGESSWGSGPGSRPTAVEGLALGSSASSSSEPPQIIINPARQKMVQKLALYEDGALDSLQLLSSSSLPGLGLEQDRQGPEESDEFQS
Insulin receptor-related protein (Homo sapiens), sequence (P14616 27-742 limits assumed): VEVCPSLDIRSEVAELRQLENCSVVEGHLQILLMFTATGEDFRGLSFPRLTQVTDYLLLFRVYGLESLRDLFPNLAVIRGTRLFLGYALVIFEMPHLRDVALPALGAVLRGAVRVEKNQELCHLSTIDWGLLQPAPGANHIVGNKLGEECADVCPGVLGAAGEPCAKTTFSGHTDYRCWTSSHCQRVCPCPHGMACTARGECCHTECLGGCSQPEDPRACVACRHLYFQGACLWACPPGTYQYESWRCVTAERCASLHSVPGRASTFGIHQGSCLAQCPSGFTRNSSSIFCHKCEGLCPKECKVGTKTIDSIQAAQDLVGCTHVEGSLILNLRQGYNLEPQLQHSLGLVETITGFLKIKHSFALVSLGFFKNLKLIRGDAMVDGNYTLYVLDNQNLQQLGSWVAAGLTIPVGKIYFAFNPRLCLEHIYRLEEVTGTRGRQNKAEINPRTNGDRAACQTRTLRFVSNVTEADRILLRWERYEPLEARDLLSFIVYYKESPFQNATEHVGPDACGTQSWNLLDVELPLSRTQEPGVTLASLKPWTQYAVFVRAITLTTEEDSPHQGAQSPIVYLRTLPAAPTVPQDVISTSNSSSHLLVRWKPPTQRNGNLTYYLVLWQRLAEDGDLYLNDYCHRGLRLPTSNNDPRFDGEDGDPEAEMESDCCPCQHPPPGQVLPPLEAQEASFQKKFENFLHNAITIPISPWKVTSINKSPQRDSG
Insulin receptor-related protein (Homo sapiens), sequence (P14616 747-1297 limits assumed): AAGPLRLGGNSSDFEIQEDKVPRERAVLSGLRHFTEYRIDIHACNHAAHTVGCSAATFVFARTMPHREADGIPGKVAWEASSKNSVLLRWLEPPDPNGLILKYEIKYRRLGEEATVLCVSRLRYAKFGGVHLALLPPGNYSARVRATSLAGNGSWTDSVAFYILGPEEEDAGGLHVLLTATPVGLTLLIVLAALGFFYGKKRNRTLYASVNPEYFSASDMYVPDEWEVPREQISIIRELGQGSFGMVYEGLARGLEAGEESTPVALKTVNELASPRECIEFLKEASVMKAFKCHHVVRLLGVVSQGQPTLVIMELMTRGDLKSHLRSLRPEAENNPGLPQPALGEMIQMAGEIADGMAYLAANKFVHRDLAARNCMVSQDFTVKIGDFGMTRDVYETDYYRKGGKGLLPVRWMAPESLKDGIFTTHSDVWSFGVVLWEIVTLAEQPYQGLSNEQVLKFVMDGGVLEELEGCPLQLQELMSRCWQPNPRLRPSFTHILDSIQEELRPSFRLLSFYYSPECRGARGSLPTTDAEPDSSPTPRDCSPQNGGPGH
Insulin receptor (Homo sapiens), sequence (P06213 28-758 limits assumed): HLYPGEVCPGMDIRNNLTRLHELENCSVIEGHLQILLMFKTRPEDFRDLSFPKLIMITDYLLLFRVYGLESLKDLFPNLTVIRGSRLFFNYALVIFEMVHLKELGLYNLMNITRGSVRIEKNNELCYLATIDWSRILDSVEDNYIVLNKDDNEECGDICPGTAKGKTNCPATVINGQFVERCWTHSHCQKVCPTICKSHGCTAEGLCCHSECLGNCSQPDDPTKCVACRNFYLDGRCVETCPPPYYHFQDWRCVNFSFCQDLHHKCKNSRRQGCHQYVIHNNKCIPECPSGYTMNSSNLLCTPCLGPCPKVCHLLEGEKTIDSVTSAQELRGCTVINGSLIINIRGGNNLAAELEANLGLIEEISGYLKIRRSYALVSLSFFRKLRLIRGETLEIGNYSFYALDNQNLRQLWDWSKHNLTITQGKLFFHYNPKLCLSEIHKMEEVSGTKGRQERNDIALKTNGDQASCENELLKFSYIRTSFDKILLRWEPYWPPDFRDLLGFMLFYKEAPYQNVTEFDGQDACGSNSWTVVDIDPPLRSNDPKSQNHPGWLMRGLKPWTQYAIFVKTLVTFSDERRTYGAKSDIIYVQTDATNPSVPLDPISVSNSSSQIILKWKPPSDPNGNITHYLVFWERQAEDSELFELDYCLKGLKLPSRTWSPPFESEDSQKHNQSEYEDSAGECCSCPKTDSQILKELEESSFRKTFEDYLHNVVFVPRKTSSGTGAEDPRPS
Insulin receptor (Homo sapiens), sequence (P06213 763-1382 limits assumed): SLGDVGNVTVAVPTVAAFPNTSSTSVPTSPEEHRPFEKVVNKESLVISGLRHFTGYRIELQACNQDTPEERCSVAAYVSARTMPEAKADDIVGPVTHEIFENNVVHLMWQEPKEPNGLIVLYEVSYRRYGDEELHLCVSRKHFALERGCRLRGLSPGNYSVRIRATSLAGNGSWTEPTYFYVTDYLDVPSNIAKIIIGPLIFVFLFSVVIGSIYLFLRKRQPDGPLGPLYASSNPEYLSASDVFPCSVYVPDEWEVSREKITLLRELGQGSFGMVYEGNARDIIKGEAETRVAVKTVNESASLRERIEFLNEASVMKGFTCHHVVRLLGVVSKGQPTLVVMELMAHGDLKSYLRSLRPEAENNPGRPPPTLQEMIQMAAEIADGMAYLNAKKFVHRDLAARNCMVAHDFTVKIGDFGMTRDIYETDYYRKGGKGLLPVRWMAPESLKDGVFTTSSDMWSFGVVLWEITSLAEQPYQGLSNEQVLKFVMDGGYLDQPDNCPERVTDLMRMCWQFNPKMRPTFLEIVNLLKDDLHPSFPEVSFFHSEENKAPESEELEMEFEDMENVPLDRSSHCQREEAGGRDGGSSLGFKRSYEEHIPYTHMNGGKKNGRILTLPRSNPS
Mitogen-activated protein kinase 10 (Homo sapiens), sequence (P53779 whole entry): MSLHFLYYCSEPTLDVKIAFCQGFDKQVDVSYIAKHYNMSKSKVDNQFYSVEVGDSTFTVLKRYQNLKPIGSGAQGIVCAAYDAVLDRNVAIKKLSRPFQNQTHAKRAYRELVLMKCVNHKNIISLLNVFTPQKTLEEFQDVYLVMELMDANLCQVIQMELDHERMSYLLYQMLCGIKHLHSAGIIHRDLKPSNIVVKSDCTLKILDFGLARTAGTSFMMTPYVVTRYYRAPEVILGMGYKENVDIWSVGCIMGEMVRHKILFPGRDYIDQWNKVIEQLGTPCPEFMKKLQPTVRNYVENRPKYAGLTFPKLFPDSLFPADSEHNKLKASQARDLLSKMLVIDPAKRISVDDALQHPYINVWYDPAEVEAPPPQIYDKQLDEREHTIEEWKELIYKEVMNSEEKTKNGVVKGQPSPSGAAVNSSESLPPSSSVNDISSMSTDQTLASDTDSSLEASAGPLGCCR
Tyrosine-protein kinase JAK2 (Homo sapiens), sequence (O60674 whole entry): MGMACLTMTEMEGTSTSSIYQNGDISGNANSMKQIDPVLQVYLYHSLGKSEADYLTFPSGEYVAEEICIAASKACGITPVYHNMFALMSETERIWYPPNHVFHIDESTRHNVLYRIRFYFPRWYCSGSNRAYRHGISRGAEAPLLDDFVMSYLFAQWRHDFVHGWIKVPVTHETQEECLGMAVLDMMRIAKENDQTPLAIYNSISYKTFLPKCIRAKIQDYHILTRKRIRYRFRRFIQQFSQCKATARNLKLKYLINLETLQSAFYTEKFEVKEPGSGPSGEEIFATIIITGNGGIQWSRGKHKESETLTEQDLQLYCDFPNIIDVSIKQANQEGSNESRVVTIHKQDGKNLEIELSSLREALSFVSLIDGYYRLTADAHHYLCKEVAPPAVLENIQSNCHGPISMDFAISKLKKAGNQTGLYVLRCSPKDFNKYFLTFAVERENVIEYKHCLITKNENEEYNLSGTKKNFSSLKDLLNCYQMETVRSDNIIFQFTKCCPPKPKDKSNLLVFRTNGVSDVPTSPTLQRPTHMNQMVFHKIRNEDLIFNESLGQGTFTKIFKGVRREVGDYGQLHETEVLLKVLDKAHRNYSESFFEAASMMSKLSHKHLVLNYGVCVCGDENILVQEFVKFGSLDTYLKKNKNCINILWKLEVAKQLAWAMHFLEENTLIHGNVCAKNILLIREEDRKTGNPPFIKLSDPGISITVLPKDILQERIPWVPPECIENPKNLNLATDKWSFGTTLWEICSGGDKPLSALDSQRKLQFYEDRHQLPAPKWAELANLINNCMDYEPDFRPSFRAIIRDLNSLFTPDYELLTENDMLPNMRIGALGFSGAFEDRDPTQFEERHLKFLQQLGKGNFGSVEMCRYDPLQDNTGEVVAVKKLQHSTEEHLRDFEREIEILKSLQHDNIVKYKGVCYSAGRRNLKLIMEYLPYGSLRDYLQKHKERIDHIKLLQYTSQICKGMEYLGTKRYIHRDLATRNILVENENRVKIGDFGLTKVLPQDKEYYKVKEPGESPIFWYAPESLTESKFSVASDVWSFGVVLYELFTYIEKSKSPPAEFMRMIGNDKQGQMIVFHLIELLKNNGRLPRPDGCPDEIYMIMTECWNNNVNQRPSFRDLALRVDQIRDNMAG

Regarding `O=C1NC(=O)C(c2c[nH]c3ccccc23)=C1c1c[nH]c2ccccc12`, the residual activity stood at 62% in [1]; 100% in [2]; 81% in test [3]; 27% in test [4]; 120% in test [5]; 37% in test [6]. Besides, the residual activity in test [7] was found to be 100%; in [8], 33%; in test [9], 43%; in test [10] it was 6%; in test [11] it was 35%; in [12], 56%.

Regarding `COc1ccc2c(c1)c(C1=C(c3c[nH]c4ccccc34)C(=O)NC1=O)cn2CCCN(C)C`, the residual activity in [1] worked out at 73%; in [2] it was 97%; in test [13], 71%; in test [14] it was 81%; in [15], 75%; in test [5], 122%. Also, the residual activity in test [6] was 67%; in [7] it was 101%; in [16], 79%; in test [17], 114%; in test [8] it was 81%; in test [9], 102%. In addition, the residual activity stood at 50% in [10]; 104% in test [18]; 57% in [11]; 111% in test [19]; 74% in [12].

Take `COc1cc2nccc(Oc3ccc(NC(=S)NC(=O)c4ccccc4C)cc3)c2cc1OC`: the residual activity in test [1] came to 138%; in test [2] it was 97%; in test [13], 92%; in test [14] it was 79%; in test [15], 67%; in [3], 96%. In addition, the residual activity in test [5] amounted to 121%; in test [6], 74%; in [7] it was 79%; in [16] it was 48%; in test [9], 86%; in test [10], 92%. Also, the residual activity in [18] stood at 95%; in [11], 78%; in [20], 87%; in test [12], 69%.

Turning to `CCCCc1c(-c2ccc(OC)cc2)[nH]c2nccnc12`, the residual activity in test [2] was 66%; in test [13] it was 75%; in [14], 62%; in [15], 81%; in [3], 79%; in test [4] it was 65%. The residual activity in test [5] turned out to be 100%; in test [6], 88%; in [7] it was 82%; in test [16], 92%; in test [17] it was 71%; in test [8] it was 49%. Moreover, the residual activity in test [9] was 81%; in test [10] it was 86%; in [18], 105%; in test [19] it was 91%; in [20], 109%; in [12], 48%.

As for `O=C1NC(=O)c2c1c1c3ccccc3[nH]c1n1cncc21`, the residual activity was found to be 15% in test [1]; 31% in test [2]; 19% in test [13]; 76% in test [14]; 66% in test [15]; 61% in test [3]. Moreover, the residual activity in test [4] stood at 56%; in test [5], 5%; in [6], 3%; in [7], 85%; in test [16], 44%; in test [17], 97%. Further, the residual activity in test [8] was found to be 93%; in [9], 83%; in test [10], 58%; in [18], 89%; in test [11], 75%; in test [19], 67%. The residual activity was 49% in [20] and 25% in test [12].

`CC(C)(C)n1nc(Cc2cccc3ccccc23)c2c(N)ncnc21`: the residual activity in [1] came to 65%; in [2] it was 95%; in test [13], 63%; in test [14], 90%; in [15], 77%; in test [3] it was 105%. Further, the residual activity amounted to 81% in [4]; 124% in [5]; 78% in test [6]; 107% in [7]; 106% in [16]; 101% in test [17]. Also, the residual activity in test [8] was determined as 121%; in test [9], 99%; in [10], 100%; in test [18], 108%; in test [11], 78%; in test [19] it was 108%. In addition, the residual activity in test [20] was found to be 78%; in [12], 28%.

`O=c1cc(N2CCOCC2)oc2c(-c3ccccc3)cccc12`: the residual activity in [6] was found to be 75%; in test [11] it was 79%; in [12], 70%.

In the case of `O=C(c1cc2cc(O)ccc2[nH]1)c1cc2cc(O)ccc2[nH]1`, the residual activity worked out at 65% in test [14]; 23% in [15]; 50% in test [3]; 20% in test [4]; 55% in test [6]; 64% in test [7]. Also, the residual activity was found to be 16% in [16], 64% in test [9], 17% in test [10] and 51% in test [12].

For the compound `Nc1ncnc2c1cnn2-c1ccccc1`, the residual activity in test [14] worked out at 93%; in test [15], 84%; in test [4] it was 84%; in [5] it was 135%; in test [6], 93%; in [7], 102%. The residual activity stood at 97% in test [16]; 126% in test [17]; 93% in [8]; 95% in [20]; 78% in test [12].

`CC(C)(C)c1nc2c3ccc(F)cc3c3c(=O)[nH]ccc3c2[nH]1`: the residual activity in test [14] was 55%; in [15] it was 62%; in test [3], 61%; in [4], 53%; in test [5], 101%; in test [6] it was 52%. Besides, the residual activity in test [16] is 66%; in test [17], -1%; in [8], 1%; in test [9] it was 1%; in [10], 1%; in test [18], 32%. The residual activity in test [11] is 9%; in test [12], -2%.

Consider `Fc1ccc(-c2nc3n(c2-c2ccncc2)CCS3)cc1`, for which the residual activity in test [5] amounted to 128%; in test [17], 99%; in test [8] it was 100%; in test [11], 81%; in test [19] it was 73%; in test [20], 20%. The residual activity in test [12] turned out to be 14%.

As for `O=C1Cc2c([nH]c3ccc([N+](=O)[O-])cc23)-c2ccccc2N1`, the residual activity was determined as 106% in [8]; 101% in [9]; 101% in test [10]; 109% in [18]; 104% in test [19]; 101% in [20]. In addition, the residual activity in test [12] was 70%.

As for `O=c1c(-c2ccc(F)cc2)c(-c2ccncc2)[nH]n1-c1ccc(Cl)cc1`, the values for the residual activity in test [19], in [20] and in [12] were 7%, -10% and -2%, respectively.

For the compound `COc1cc2nccc(Oc3ccc(NC(=O)Nc4cc(C)on4)c(Cl)c3)c2cc1OC`, the residual activity in test [14] turned out to be 82%; in [5] it was 102%; in [6], 29%; in [9] it was 100%; in test [10], 48%; in test [18] it was 120%. Also, in [11], the residual activity was 109%.

`COc1cc2ncnc(Nc3cccc(Cl)c3)c2cc1OC`: the residual activity was 84% in test [14]; 35% in [15]; 64% in test [3]; 5% in [4]; 105% in test [5]; 102% in test [6]. Moreover, the residual activity came out at 100% in test [7]; 105% in [16]; 123% in test [17]; 86% in [8]; 109% in test [9]; 118% in [10]. Besides, the residual activity in [18] is 112%; in test [11] it was 122%; in test [12], 73%.

These data come from ChEMBL document CHEMBL2218924, “A broad activity screen in support of a chemogenomic map for kinase signalling research and drug discovery” (Biochem J, 2013).
